# Source: PubChem BioAssay (NCATS)
# Results filed as inconclusive are left out. Where a call stands in place of a potency, no number is given. Activity calls are given as the source filed them. The call rests on the fitted dose curve; in most records, active means well fitted inhibition curve with a large enough effect; inconclusive means small, poorly fitted or top-dose-only effect; inactive means no such curve, though single readings can be large or run the other way.
# System: Zika virus NS2B-NS3 protease (unlinked complex)
# Assay: Primary screen GU Rhodamine qHTS for Zika virus inhibitors: Unlinked NS2B-NS3 protease assay (AID 1347159); further: nearly all actives have a fitted effect of over 60% in size; further: potency means the concentration at half of the fitted maximal effect
# Conditions: Recombinant ZIKV NS2B-NS3 protease, Rhodamine110 substrate fluorescence; series mostly up to 107 µM
# Procedure, shortened: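 Compounds, tested up to 114 microM, were incubated for 15 minutes with 25 nM unlinked NS2B-NS3 protease at pH 8.0. Cleavage of 1.5 microM Rhodamine110 substrate was then followed by fluorescence for 15 minutes.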
row,Compound,Potency
1,COC1=CC(=O)O[C@@H](/C=C/c2ccccc2)C1,inactive
2,CN(C)CCc1c[nH]c2ccc(CN3CCN(C)S3(=O)=O)cc12,inactive
3,CCN1CC2(COC)C3[C@@H](OC)C4C1C3(C1C[C@]3(O)[C@H](OC(=O)c5ccccc5)C1[C@]4(OC(C)=O)[C@@H](O)[C@@H]3OC)[C@H](OC)C[C@H]2O (stereo partly specified),89.1 µM (active)
4,C[C@]12CC[C@H]3[C@@H]([C@H](O)CC4=CC(=O)CC[C@@]43C)[C@@H]1CC[C@@H]2O,inactive

# System: Zika virus NS2B-NS3 protease (linked construct)
# Assay: Primary screen NINDS Rhodamine qHTS for Zika virus inhibitors (AID 1347160); further: nearly all actives have a fitted effect of over 55% in size
# Conditions: purified NS2B-NS3 protease, Rhodamine110 substrate fluorescence; series mostly up to 57.1 µM
# Procedure, shortened: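 Percent inhibition, normalized to uninhibited and enzyme-free controls, is fitted to a 4-parameter Hill equation. Fluorescence change comes from a 15-min cleavage of 1.5 microM bis-peptide Rhodamine110 substrate by 25 nM linked NS2B-NS3 at room temperature.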
Compound,Potency,outcome
O=C(N1CCOCC1)N1CCN(c2ccc(Cl)cc2)CC1,inactive,
COc1cc(C(=O)O[C@H]2[C@@H]3C=CO[C@@H](O[C@@H]4O[C@H](CO)[C@@H](O)[C@H](O)[C@H]4O)[C@@H]3[C@@]3(CO)O[C@@H]23)ccc1O,inactive,
CC1=C2C[C@H]3[C@@H](CC=C4C[C@@H](O)CC[C@@]43C)[C@@H]2CC[C@]12O[C@@H]1C[C@H](C)CN[C@H]1[C@H]2C,inactive,
CCN1C[C@]2(COC(=O)c3ccccc3N3C(=O)C[C@H](C)C3=O)CC[C@H](OC)[C@@]34[C@@H]5C[C@H]6[C@H](OC)[C@@H]5[C@](O)(C[C@@H]6OC)[C@](O)([C@@H](OC)[C@H]23)[C@@H]14,inactive,
C[C@H]1C(=O)O[C@H]2[C@H](O)[C@]34C5OC(=O)[C@]3(O[C@@H]3OC(=O)[C@H](O)C34[C@H](C(C)(C)C)[C@H]5O)C12O (stereo partly specified),inactive,
CC(=O)OC12C(O)C(C)C3(O)C4C=C(C)C(=O)C4CC(CO)=CC3C1C2(C)C (stereo unspecified),inactive,
Clc1ccc(N2C[C@H]3CC[C@@H](C2)N3)nn1,inactive,
C[C@@]12C[C@@H](c3ccoc3)OC(=O)C1CC[C@]1(C)[C@H]2[C@H]2C=C[C@]1(O)C(=O)O2 (stereo partly specified),inactive,
CC(N)Cc1c[nH]c2ccccc12 (stereo unspecified),inactive,
CC1=C2C(=O)C3[C@@H](CC=C4C[C@@H](O)CC[C@@]43C)[C@@H]2CC[C@]12O[C@@H]1C[C@H](C)CN[C@H]1[C@H]2C (stereo partly specified),inactive,
C=C(CO)C(=O)O[C@H]1C/C(C)=C/CC/C(CO)=C/[C@H]2OC(=O)C(=C)[C@H]12,inactive,
C/C=C(\C)C(=O)OC1C(C)OC(OC2C(C)OC(OC3CCC4(C)C(=CCC5C4CCC4(C)C(C(C)OC6OC(COC7OC(CO)C(O)C(O)C7O)C(O)C(O)C6O)CCC54O)C3)CC2OC)C(O)C1OC (stereo unspecified),inactive,
CC(=O)OC1CC(O)C(C)(C)C2CC(OC(C)=O)C3(C)C(CCC4(C)C(c5ccoc5)C(=O)C5OC543)C12C (stereo unspecified),inactive,
CN1[C@@H]2CC[C@H]1CC(OC(=O)C1C=Nc3ccccc31)C2 (stereo partly specified),inactive,
Clc1ccc(OCC2=NCCN2)cc1Cl,inactive,
CC(=O)OC1CC(O)C2(C)C(CC(OC(C)=O)C3(C)C2CCC2(C)C(c4ccoc4)C(=O)C4OC423)C1(C)C (stereo unspecified),inactive,

Compound,Potency,outcome
C=C[C@H]1[C@H](O[C@@H]2O[C@H](CO)[C@@H](O)[C@H](O)[C@H]2O)OC=C2C(=O)OCC[C@H]21,inactive,
CCC1NC(=O)C2C(Cl)C(Cl)CN2C(=O)C(C(C)O)NC(=O)CC(c2ccccc2)NC(=O)C(CO)NC1=O (stereo unspecified),inactive,
COC(=O)C1(C)CCC(O)C2(C)c3c(O)cc(C(C)C)cc3C(O)C(OC(C)=O)C12 (stereo unspecified),inactive,
CCN1C[C@]2(OC(=O)c3ccccc3NC(C)=O)CC[C@H](OC)[C@@]34[C@@H]2C[C@@H]([C@@H]13)[C@@]1(O)C[C@H](OC)[C@H]2C[C@@H]4[C@]1(O)[C@H]2OC,inactive,
CC(C)C1(OO)C=C2C(=O)CC3C(C)(C(=O)O)CCCC3(C)C2CC1 (stereo unspecified),inactive,
CCCCCCn1c(=O)c(C(=O)Nc2ccc(C(=O)OCCC)cc2)c(O)c2ccccc21,,inactive [at 10.7 µM]
C=C1[C@@H]2CC[C@@]3(C)[C@H](c4ccoc4)OC(=O)C[C@]13O[C@H]1CC(=O)C(C)(C)[C@H](C(OC(C)=O)C(=O)OC)[C@]12C (stereo partly specified),inactive,
C/C=C(\C)C(=O)OC1CC2C(C)(C)OC(=O)CC(OC(C)=O)C2(C)C2CC(OC(=O)C(C)C)C3(C)C(c4ccoc4)CC4OC43C12C (stereo unspecified),inactive,
CN1CCCC1CCOC(c1cc2nccc(C(=O)O)c2[nH]1)c1ccccc1Cl (stereo unspecified),inactive,
C[C@]12CC[C@@H](O)C[C@H]1CC[C@@H]1[C@@H]2CC[C@]2(C)C(=O)CC[C@@H]12,inactive,
CC(C)[C@@H](CN1CC[C@@](C)(c2cccc(O)c2)[C@@H](C)C1)NC(=O)[C@H]1Cc2ccc(O)cc2CN1,inactive,
CO[C@@H]1[C@H](O)[C@@H](O[C@@H]2C[C@H]3CC[C@@H]4C(CC[C@]5(C)[C@@H](C6=CC(=O)OC6)CC[C@]45O)[C@@]3(C)[C@H](O)C2)O[C@H](C)[C@@H]1O[C@@H]1O[C@H](CO)[C@@H](O)[C@H](O)[C@H]1O (stereo partly specified),inactive,
COC1=CC(=O)O[C@@H](/C=C/c2ccccc2)C1,inactive,
CN(C)CCc1c[nH]c2ccc(CN3CCN(C)S3(=O)=O)cc12,inactive,
CCN1CC2(COC)C3[C@@H](OC)C4C1C3(C1C[C@]3(O)[C@H](OC(=O)c5ccccc5)C1[C@]4(OC(C)=O)[C@@H](O)[C@@H]3OC)[C@H](OC)C[C@H]2O (stereo partly specified),inactive,
C[C@]12CC[C@H]3[C@@H]([C@H](O)CC4=CC(=O)CC[C@@]43C)[C@@H]1CC[C@@H]2O,inactive,
